A selection: hits, their analogues and other compounds. The true share with any hit is near 1.3%.
PKA-R1A activ = activators of PKA-R1A complex; P00514+P68181; PKA-R1A dissociation, Cy5-IP20 fluorescence polarization; scaled: DMSO 0%, 113 µM cGMP 100%; activation, % at 11.4 µM; actives 0.083% (n = 340,000); AID 504707;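 active = percent activation above the mean of all tested compounds plus 3 SD, cut at about 19% in these data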;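 also: higher means more PKAc released from R1A so a rise in polarization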
eLon inh = E. coli protease La inhibition. P0A9M0. purified E. coli Lon protease, fluorescence polarization. inhibition, % at 7.94 µM. actives 0.42% (n = 360,000). AID 602123; in the data active = inhibition above about 13%, passing the limit was not always enough
PKA-R2B act = PKA-R2B complex activation; actives 0.079% (n = 340,000); P22694+P31323; PKA-R2B holoenzyme dissociation, Cy5-IP20 fluorescence polarization; R2B truncated from residue 108, S112A mutant; 0% DMSO only, 100% 113 µM cGMP; activation, % at 11.4 µM;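 active = activation above a cutoff set at the mean over all compounds plus 3 SD, cut at about 18% in these data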;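 also: higher means more holoenzyme dissociation and a rise in polarization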
IDE cell inh = inhibitors of human insulin-degrading enzyme in cells | P14735 | HEK cells, FAbetaB cleavage, fluorescence polarization | inhibition, % at 5.59 µM | actives 0.41% (n = 320,000) | AID 434962;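 active = percent inhibition above the average of all tested compounds plus 3 SD, set per screening campaign, cut at about 16% in these data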;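 also: IDE supplied by intact live HEK cells; FP after avidin binding of uncleaved biotin substrate so inhibition keeps polarization high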
Rin1 Abl inh = human Rin1-Abl interaction inhibition; inhibition, % at 7.35 µM; actives 0.4% (n = 360,000); P00519+Q13671; TR-FRET Rin1/Abl binding, biochemical; AID 588664; in the data active = inhibition above about 5%, passing the limit was not always enough
Target sequence (P00519 whole entry, looked up): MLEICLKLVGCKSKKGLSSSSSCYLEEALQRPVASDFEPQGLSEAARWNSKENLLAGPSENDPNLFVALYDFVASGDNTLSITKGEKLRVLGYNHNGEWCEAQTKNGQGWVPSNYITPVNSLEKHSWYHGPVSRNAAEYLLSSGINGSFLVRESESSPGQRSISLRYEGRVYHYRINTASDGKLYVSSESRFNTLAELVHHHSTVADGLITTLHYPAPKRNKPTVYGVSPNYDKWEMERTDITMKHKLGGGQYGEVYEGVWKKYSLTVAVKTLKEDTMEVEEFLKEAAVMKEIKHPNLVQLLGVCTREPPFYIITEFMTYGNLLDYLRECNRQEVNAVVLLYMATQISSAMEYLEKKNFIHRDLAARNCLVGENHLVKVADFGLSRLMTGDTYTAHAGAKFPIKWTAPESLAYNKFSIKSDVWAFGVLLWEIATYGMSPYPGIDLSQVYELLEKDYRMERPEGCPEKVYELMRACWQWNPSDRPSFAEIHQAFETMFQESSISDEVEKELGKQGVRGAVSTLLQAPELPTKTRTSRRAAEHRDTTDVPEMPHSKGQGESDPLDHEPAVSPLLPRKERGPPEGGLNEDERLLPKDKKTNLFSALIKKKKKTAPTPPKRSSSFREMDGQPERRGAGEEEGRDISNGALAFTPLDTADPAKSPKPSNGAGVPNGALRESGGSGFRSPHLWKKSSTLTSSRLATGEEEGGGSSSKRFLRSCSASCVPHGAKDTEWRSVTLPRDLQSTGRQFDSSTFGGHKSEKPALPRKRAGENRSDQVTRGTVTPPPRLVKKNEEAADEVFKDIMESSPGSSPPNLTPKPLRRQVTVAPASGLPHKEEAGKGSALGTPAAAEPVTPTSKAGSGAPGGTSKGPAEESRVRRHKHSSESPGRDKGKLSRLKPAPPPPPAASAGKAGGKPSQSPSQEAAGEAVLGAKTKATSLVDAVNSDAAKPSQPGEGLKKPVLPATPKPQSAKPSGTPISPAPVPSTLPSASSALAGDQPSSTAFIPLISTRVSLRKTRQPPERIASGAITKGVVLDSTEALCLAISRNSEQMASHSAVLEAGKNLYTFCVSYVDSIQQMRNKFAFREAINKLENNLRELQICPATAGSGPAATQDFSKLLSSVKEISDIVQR
Target sequence (Q13671 whole entry, looked up): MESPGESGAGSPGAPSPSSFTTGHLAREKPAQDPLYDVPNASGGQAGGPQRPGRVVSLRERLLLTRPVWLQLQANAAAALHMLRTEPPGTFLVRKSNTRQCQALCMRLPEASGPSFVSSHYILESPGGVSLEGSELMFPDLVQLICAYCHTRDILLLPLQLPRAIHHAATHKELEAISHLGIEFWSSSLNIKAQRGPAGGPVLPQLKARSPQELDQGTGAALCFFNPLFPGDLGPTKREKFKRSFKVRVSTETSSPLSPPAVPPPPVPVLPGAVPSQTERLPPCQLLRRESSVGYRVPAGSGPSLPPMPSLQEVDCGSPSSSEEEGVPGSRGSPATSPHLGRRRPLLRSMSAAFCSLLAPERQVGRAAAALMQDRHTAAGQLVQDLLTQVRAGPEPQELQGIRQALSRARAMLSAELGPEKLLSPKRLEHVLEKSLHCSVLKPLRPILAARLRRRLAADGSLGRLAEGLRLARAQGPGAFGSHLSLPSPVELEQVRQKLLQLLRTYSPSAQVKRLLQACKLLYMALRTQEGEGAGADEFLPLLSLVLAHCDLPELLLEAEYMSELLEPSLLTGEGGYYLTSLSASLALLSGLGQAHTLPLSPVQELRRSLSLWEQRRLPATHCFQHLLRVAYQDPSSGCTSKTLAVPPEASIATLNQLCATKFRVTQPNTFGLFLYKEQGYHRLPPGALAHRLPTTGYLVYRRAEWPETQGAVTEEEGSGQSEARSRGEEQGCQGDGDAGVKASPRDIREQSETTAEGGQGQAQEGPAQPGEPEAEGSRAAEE
IDE act = activators of human insulin-degrading enzyme in cells | P14735 | HEK cells, FAbeta-B cleavage, fluorescence polarization; 0% vehicle, 100% cell-free pure enzyme wells | activation, % at 5.96 µM | actives 0.073% (n = 340,000) | AID 493087;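 active = activation above the mean of all tested compounds plus 3 SD, set per screening campaign, cut at about 17% in these data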
R2B FP artifact = FP assay interference, PKA-R2B counter-screen | activation, % at 11.4 µM | FP artifact counterscreen, fluorescence polarization | AID 504796 | shares compounds with PKA-R2B act | actives 6% (n = 270); in the data active = activation above about 20%;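 also: Cy5 labelled IP20 peptide probe with compound but no PKA protein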
PKA-R2B act conf = confirmation of human PKA-R2B complex activators | actives 9% (n = 270) | shares compounds with PKA-R2B act | fluorescence polarization, activation | activation, % at 11.4 µM; in the data active = activation above about 19%
Of the large screens only hits and unclear results are named; the others gave an inactive call (follow-up assays come after a bar, where shown).

CCOc1c(CNCCNC(=O)c2nonc2N)cccc1OC	PKA-R2B act 19 | R2B FP artifact inactive | PKA-R2B act conf inactive
CCN(CC)S(=O)(=O)c1cc(C(=O)N=c2sccn2C)ccc1OC	none
COc1ccc(OC)c(C(=O)NC(CC(N)=O)c2ccc(N3CCN(c4ccccn4)CC3)c([N+](=O)[O-])c2)c1 (stereo unspecified)	PKA-R2B act 21 | R2B FP artifact inactive | PKA-R2B act conf inactive
COc1ccc(S(=O)(=O)N[C@H](C(=O)O)C(C)C)cc1	PKA-R2B act 19 | R2B FP artifact inactive | PKA-R2B act conf inactive
O=C(O)CC(Cc1ccc(Cl)cc1)C(=O)Nc1ccc([N+](=O)[O-])cc1 (stereo unspecified)	PKA-R2B act 19 | R2B FP artifact inactive | PKA-R2B act conf inactive
COc1ccccc1N1CCN(S(=O)(=O)c2c(C)[nH]c(=O)[nH]c2=O)CC1	none
COc1ccc(OC)c(S(=O)(=O)N2CCN(c3ncccn3)CC2)c1	none
Cc1ccc(S(=O)(=O)NCCSCc2ccco2)cc1	none
Cc1cc(=O)oc2cc(OC(=O)c3ccccc3)ccc12	none
Cc1ccccc1NC(=S)NC(C)C(c1ccccc1)N1CCN(C)CC1 (stereo unspecified)	none
COCC(=O)Nc1cccc(C(F)(F)F)c1	PKA-R2B act 19 | R2B FP artifact inactive | PKA-R2B act conf inactive
COC(=O)[C@@H](NC(=O)c1ccc(OC2CCN(Cc3ccccn3)CC2)cc1)C(C)C	PKA-R2B act 20 | R2B FP artifact inactive | PKA-R2B act conf inactive
NS(=O)(=O)c1ccc(CCNC(=O)c2ccc(Cl)c(S(=O)(=O)N3CCCCC3)c2)cc1	PKA-R2B act 18 | R2B FP artifact inactive | PKA-R2B act conf inactive
Cc1cc(C)c(OCCn2ccnc2)c(C)c1	PKA-R2B act 18 (no result: IDE cell inh) | R2B FP artifact inactive | PKA-R2B act conf inactive
CCOc1cc(/C=N/n2c(C)nc3ccccc3c2=O)ccc1O	PKA-R2B act 20 | R2B FP artifact inactive | PKA-R2B act conf inactive
COC(=O)c1sccc1NC(=O)Nc1cc(C)cc(C)c1	none (no result: IDE cell inh)
CC(C)[C@H](NC(=O)[C@H](CCCN=C(N)N)NC(=O)NC(Cc1ccccc1)C(=O)O)C(=O)NC(C=O)CCCN=C(N)N (stereo partly specified)	none
CCC(C)(C)NC(=O)C(c1ccc(OC)cc1)N(C(=O)CCC(=O)Nc1cc(C)on1)c1ccc2c(c1)OCO2 (stereo unspecified)	none
O=C(NCCCc1ccncc1)C1CCC(=O)N(Cc2cccc(C(F)(F)F)c2)C1 (stereo unspecified)	none (no result: IDE cell inh)
O=C(COC(=O)c1ccccc1O)NC1CCCc2ccccc21 (stereo unspecified)	PKA-R2B act 21 | R2B FP artifact inactive | PKA-R2B act conf inactive
CCN1C=C(C(=O)c2ccccc2)C(=O)CC1	PKA-R2B act 20 (no result: IDE cell inh) | R2B FP artifact inactive | PKA-R2B act conf inactive
CCOc1ccc(OCC(=O)NCc2n[nH]c(=O)c3ccccc23)cc1	none
COc1ccccc1NC(=S)N(CCCN1CCOCC1)Cc1cccs1	none
CCc1nc2ccccc2c(C(=O)OCC(=O)NCCCN2CCCC2=O)c1C	PKA-R2B act 19 | R2B FP artifact inactive | PKA-R2B act conf inactive
O=C(N/N=C/c1ccccc1)c1ccc2c(c1)OCO2	none
CCC(C(=O)OCC(=O)NC(=O)NC(C)(C)C)c1ccccc1 (stereo unspecified)	none
Cc1ccc(N2C(=O)C3ON(c4ccccc4)C(c4ccncc4)C3C2=O)cc1 (stereo unspecified)	PKA-R2B act 20 | R2B FP artifact inactive | PKA-R2B act conf inactive
COc1cc(OC)cc(-c2c(-c3cccs3)c3cc(Br)ccc3n2C)c1	PKA-R2B act 20 | R2B FP artifact inactive | PKA-R2B act conf inactive
COc1ccc(NS(=O)(=O)c2cc(NC(=O)c3ccccc3F)ccc2N2CCCC2)cc1	PKA-R2B act 19 | R2B FP artifact inactive | PKA-R2B act conf inactive
Cn1c(CCCOc2ccc(Cl)cc2Cl)nnc1SCC(=O)Nc1nccs1	PKA-R2B act 20 | R2B FP artifact inactive | PKA-R2B act conf inactive
COc1ccc(CC(=O)OCC(=O)NC2CCCCC2)cc1OC	PKA-R2B act 18 | R2B FP artifact inactive | PKA-R2B act conf inactive
O=C(COC(=O)CCc1c[nH]c2ccccc12)Nc1ccccc1	none (no result: IDE cell inh)
COc1cccc(CNC(=O)CCSCc2ccccc2F)c1	PKA-R2B act 20 | R2B FP artifact inactive | PKA-R2B act conf inactive
COc1ccc(-c2nc3cc(NC(=O)c4ccc5c(c4)OCO5)ccc3o2)cc1	none
Cc1ccc2c(CC(=O)O)coc2c1	PKA-R2B act 19 | R2B FP artifact inactive | PKA-R2B act conf inactive
CCN(CC)c1ccc(CNc2nc3ccccc3n2CCN2CCOCC2)cc1	none
COc1ccc(N2CCN(C(=O)c3ccc(OCc4c(C)noc4C)c(OC)c3)CC2)cc1	PKA-R2B act 20 | R2B FP artifact inactive | PKA-R2B act conf inactive
Brc1ccc(/C=N/Nc2ncnc3c2cnn3Cc2ccccc2)cc1	PKA-R2B act 22 | R2B FP artifact inactive | PKA-R2B act conf inactive
CCCC(c1nnnn1CC(=O)OCC)N(Cc1cc2c(C)cc(C)cc2[nH]c1=O)C1CCCC1 (stereo unspecified)	PKA-R2B act 19 | R2B FP artifact inactive | PKA-R2B act conf inactive
Cc1cccc(CCN(CC(=O)NC2CCCCC2)C(=O)c2csnn2)c1	none
COC(=O)C(C(=O)OC)c1ccccc1[N+](=O)[O-]	none
CCN(C(=O)COC(=O)C1CCN(S(=O)(=O)c2c(Cl)cccc2Cl)CC1)C1CCCCC1	none
COc1ccc(NC(=O)CCNC(=O)Cn2cnc3ccccc3c2=O)cc1OC	PKA-R2B act 21 | R2B FP artifact inactive | PKA-R2B act conf inactive
CN1C(C(=O)N2CCc3ccccc3C2)=CC(c2ccc(F)cc2)=NS1(=O)=O	none
CN(C)S(=O)(=O)c1ccc(S(=O)(=O)NCc2cccs2)cc1	PKA-R2B act 25 | R2B FP artifact inactive | PKA-R2B act conf inactive
CC1(C)C(C#N)=C(N)OC2=C1C(=O)CCC2	none
CCOc1c(Br)cc(/C=C(\C#N)C(=O)NC2CC2)cc1OC	PKA-R2B act 19 | R2B FP artifact inactive | PKA-R2B act conf inactive
Cc1ccc(C)c(NC(=O)CN(C)S(=O)(=O)c2ccccc2)c1	none
O=C(COC(=O)/C=C/c1ccc([N+](=O)[O-])cc1)NNC(=O)c1ccccc1	none
COCCN1C=C2C(=O)C(C)(OC(=O)CCC(=O)OC)C(=O)C=C2C=C1C1CC1 (stereo unspecified)	PKA-R2B act 20 | R2B FP artifact inactive | PKA-R2B act conf inactive

Screening data as filed in PubChem BioAssay.
